Data reported in PubChem BioAssay AID1259343 (VanderVen Lab, College of Veterinary Medicine, Cornell …, 2017).
Out of some 6,200 compounds screened, about 2,900 (47%) were called active. Cut-off read from the data, not from the text of the source: active = inhibition above about 50%; inactive = the rest. The set was probably picked from earlier hits. The list shows a part of the results.

Assay: Mycobacterium tuberculosis growth inhibition, primary screen (AID 1259343)
Conditions: inhibition: at 10 µM, hits give high values; outcome: 10 uM

| SMILES | inhibition |
| --- | --- |
| c1nc(NC2CCCCCC2)c2c3c(sc2n1)CCC3 | 68% (active) |
| Cc1ccccc1-c1noc(-c2cccc(NC(=O)CCN3CCCO3)c2)n1 | 19.4% (inactive) |
| O=S(=O)(c1ccc(Cl)cc1)N1CCCC2CCCCC21 (stereo not drawn) | 23.9% (inactive) |
| FC(F)(F)c1nc2n(n1)C(c1ccc(Cl)cc1)C1=C(N2)c2ccccc2SC1 (stereo not drawn) | 36.9% (inactive) |
| CC(C)Cc1csc2nc(Cc3cccs3)[nH]c(=O)c12 | 42% (inactive) |
| Cc1cc(Cl)cc2sc(N(CCCn3ccnc3)C(=O)/C=C/c3cccs3)nc12 | 75.5% (active) |
| COc1ccc(-c2cc(C(=O)O)n3nc(C(C)(C)C)cc3n2)cc1 | 53.5% (active) |
| CC(C)Cc1noc(-c2ccc(-c3ccc4c(c3)OCCO4)nc2)n1 | 3.86% (inactive) |
| COC(=O)c1ccc(NS(=O)(=O)c2ccccc2Br)s1 | 43.4% (inactive) |
| O=C(c1ccc2c(c1)CCO2)N1CCOC(c2ccc(Cl)c(Cl)c2)C1 (stereo not drawn) | 7.26% (inactive) |
| O=c1cc(-c2ccccc2)oc2cc(O)c(O)cc12 | 95.7% (active) |
| COc1ccc(OCCSc2nnnn2-c2ccc(OC)cc2)cc1 | -17.4% (inactive) |
| O=C(c1cc(COc2ccc(-n3cncn3)cc2)on1)N1CCCCO1 | inactive |
| C=CCNC(=S)Nc1ccc(SC(F)F)cc1 | 53.4% (active) |
| COc1ccc(C2C=C(c3ccccc3)Nc3nnnn32)cc1 (stereo not drawn) | 78.5% (active) |
| Cc1sc2ncnc(SCC(=O)c3ccc(Cl)s3)c2c1C | 13.9% (inactive) |
| O=S(=O)(NCc1ccc(Cl)cc1)N1CCCCCC1 | 10.6% (inactive) |
| O=c1ccc(-c2ccc3c(c2)OCO3)nn1Cc1cccc2ccccc12 | -9.21% (inactive) |
| CSC(c1ccc(O)cc1)=[N+]1CCOCC1 | 99.3% (active) |
| CC(=O)[C@H]1CCC2C3CCC4=CC(=O)CC[C@]4(C)C3CC[C@@]21C (stereo partly drawn) | 49.6% (inactive) |
| Cc1cc(-c2ccc(NC3=NCCCS3)cc2)nc2ccccc12 | 20.2% (inactive) |
| CC(NS(=O)(=O)CC1CCCCC1)c1cc2ccccc2o1 (stereo not drawn) | 91.2% (active) |
| CCOc1ccc(C(=O)Nc2cc(-c3cccs3)nn2-c2nc(C)cc(=O)[nH]2)cc1 | 93.9% (active) |
| COc1ccc(-c2nnc(CSC(=S)N3CCCC3)o2)cc1 | 84.2% (active) |
| Cc1cccc(-c2nnc(C(C)Oc3ccccc3C#N)o2)c1 (stereo not drawn) | 23.4% (inactive) |
| CN(CCC1CCCCC1)C(=O)Nc1ccsc1 | 48.9% (inactive) |

| SMILES | inhibition |
| --- | --- |
| COC(=O)C1=C(NC(=O)c2cccs2)CCS1 | -17.8% (inactive) |
| Cc1cc(=O)[nH]c(-n2nc(-c3cccs3)cc2N)n1 | -45.8% (inactive) |
| Cc1cccc(-c2ccc(NC(=O)C3CCN(C(=O)c4nonc4C)CC3)cc2)c1 | 92.3% (active) |
| Cc1nn(C)c(C)c1C(=O)NNc1cccc(Cl)c1 | -9.93% (inactive) |
| CC(C)(C)c1csc(NC(=O)C23CC4CC(CC(C4)C2)C3)n1 | 61.1% (active) |
| OC(c1ccc(Cl)cc1)c1ncc(-c2cccc(F)c2)[nH]1 (stereo not drawn) | 8.73% (inactive) |
| O=C(O)c1cnc(Nc2ccc(F)c(F)c2)c(Cl)c1 | 30.5% (inactive) |
| CS(=O)(=O)N=C1C=C(S(=O)(=O)c2ccccc2)C(=O)c2ccccc21 | 30.9% (inactive) |
| COc1ccc(NC(C)c2nc(C)no2)cc1Cl (stereo not drawn) | 57.6% (active) |
| CCCOC(=O)c1cc(Br)ccc1NC(=O)c1ccc(C)nc1 | 8.93% (inactive) |
| O=C(NS(=O)(=O)c1ccc(Br)s1)c1ccc(Cl)cc1Cl | 82.9% (active) |
| CCc1csc(NC(=O)C2=NOC(c3ccccc3)C2)n1 (stereo not drawn) | 64% (active) |
| CCCn1ccnc1SCC(=O)NC(=O)NC12CC3CC(CC(C3)C1)C2 | 32.7% (inactive) |
| CCCCc1ccc(NC(=O)CSc2nc3nc(C)cc(C)n3n2)cc1 | -36.7% (inactive) |
| CN(C)c1ccc(Nc2nc3ccccc3n3nnnc23)cc1 | 11.8% (inactive) |
| Cc1ccc(C)c(OCCN(C)Cc2nc3ccccc3n2C)c1 | 83.1% (active) |
| CCCC1=NN(C(C)=O)C(C(=O)NCCCN2CCCCC2C)O1 (stereo not drawn) | -9.23% (inactive) |
| O=C1CCCC2=C1C(c1cccs1)n1ncnc1N2 (stereo not drawn) | -18.9% (inactive) |
| O=S(=O)(Nc1ccc2c(c1)OC1(CCCC1)O2)c1cccs1 | 27% (inactive) |
| Brc1ccc(CSc2nc3ncccc3[nH]2)cc1 | 34% (inactive) |
| CCc1nc2c(c(=O)c3ccccc3n2C)c(=O)n1CCc1ccccc1 | -31.8% (inactive) |
| Clc1ccc(CN2CCN(Cc3cnc(CC4CCCC4)[nH]3)CC2)cc1 | 84.3% (active) |
| CNC(=O)COc1ccc(/C=C/c2ccccc2)cc1 | 51.1% (active) |
| Cc1ccc(S(=O)(=O)N2CCC(NC(=O)C(C)Oc3ccc(Cl)cc3Cl)CC2)cc1 (stereo not drawn) | 10.4% (inactive) |
| c1ccc(-c2nc3c(c(N4CCN(Cc5cccc6cccnc56)CC4)n2)CCC3)cc1 | 31.1% (inactive) |
| CC(C)c1noc(-c2ccc(NC(=O)N3CCCC3)cc2)n1 | 73.4% (active) |

| SMILES | inhibition |
| --- | --- |
| O=C(O)c1cccc2cccc(-c3cccc4cccc(C(=O)O)c34)c12 | 37% (inactive) |
| CC(=NNS(=O)(=O)c1cc(C)ccc1C)c1ccc2c(c1)Nc1ccccc1S2 | 57.9% (active) |
| COc1ccc(-c2nn3c(nc2=O)-c2ccccc2NC3C(C)C)cc1 (stereo not drawn) | inactive |
| CCOP(=O)(Oc1ccccc1)c1c([N+](=O)[O-])cc(C(F)(F)F)cc1[N+](=O)[O-] (stereo not drawn) | 94.9% (active) |
| Cc1cc(C(O)c2ncc(-c3ccc(Cl)cc3)[nH]2)ccc1F (stereo not drawn) | 84.8% (active) |
| Cc1cc(=O)[nH]c(-n2nc(-c3cccs3)cc2NC(=O)CC(C)(C)C)n1 | -0.63% (inactive) |
| COC(=O)c1c(NC(=O)c2ccccc2Cl)sc2c1CCCC2 | 98.2% (active) |
| O=c1nc(SCc2ccc(C(F)(F)F)cc2)nc2ccccn12 | -29.6% (inactive) |
| CCOC(=O)c1nn(-c2ccc(C)cc2)c(=O)cc1NC(=O)C1CCCC1 | -7.9% (inactive) |
| COc1cccc(-c2ccccc2NC(=O)C2CCN(CC3CC=CCC3)CC2)c1 (stereo not drawn) | 84% (active) |
| CCCCC1C=CCN1C(=O)c1c(O)cccc1O (stereo not drawn) | 3.76% (inactive) |
| CC(NC(=O)CCC1CCCO1)c1ccc(Cl)s1 (stereo not drawn) | 21.7% (inactive) |
| CC(C)c1ccc(C#N)c(SC2CC(=O)N(c3ccc(Br)cc3)C2=O)n1 (stereo not drawn) | 10.7% (inactive) |
| O=C(COn1nnc2ccc(C(F)(F)F)cc21)NC12CC3CC(CC(C3)C1)C2 | 21.7% (inactive) |
| COc1ccc(F)cc1-c1csc(-c2ccc(NC(=O)C3CC3)cc2)n1 | 71.9% (active) |
| Fc1ccccc1CCNc1ncnc2ccc(Cl)cc12 | 60.7% (active) |
| Cc1ccc2c(Cl)cc(Cl)c(O)c2n1 | 47.9% (inactive) |
| CN(N=Cc1ccc([N+](=O)[O-])o1)c1ccccc1 | -45.3% (inactive) |
| COCC(=O)Nc1ccccc1-c1ccc(C(C)C)cc1 | 48.2% (inactive) |
| Cc1ccc(CNC(=O)N(C)Cc2cccs2)cc1F | 74.8% (active) |
| Fc1cccc(-n2[nH]nnc2=S)c1 | 90.8% (active) |
| COc1cc(F)ccc1Oc1ccc2c(C3CC3)noc2n1 | 47.7% (inactive) |
| Cc1cccc(-c2ccc(NC(=O)C3CCN(C(=O)CSc4ccncc4)CC3)cc2)c1 | 74.8% (active) |
| CC(C)(C)c1ccc(OCCCC(=O)NCc2cn[nH]c2)cc1 | 88% (active) |
| COC(=O)c1cnc(NC(=O)c2cc(F)cc(Br)c2)s1 | 19.9% (inactive) |
| S=c1[nH]nc(SCC#Cc2ccccc2)s1 | 47.6% (inactive) |

| SMILES | inhibition |
| --- | --- |
| C=CCSc1nnc2c3ccccc3n(CC=C)c2n1 | 28.1% (inactive) |
| CC(=O)Nc1cc(C)nn1-c1nc(C)cc(=O)[nH]1 | 100% (active) |
| COc1ccc(/C=C/C(=O)NNC(=O)COc2ccc(C)cc2)cc1 | 95.6% (active) |
| COCCNc1cc(C)nc2c(-c3ccc(Cl)cc3)cnn12 | 98.7% (active) |
| Cc1ccc(NC(=O)Cc2ccc(OC(F)F)cc2)cc1F | 48.2% (inactive) |
| O=C(O)c1cc(-c2ccc(F)cc2)nc2cc(-c3ccccc3)nn12 | 67.1% (active) |
| CCOC(=O)C(C)Oc1ccc2c(=O)c(Oc3ccc(OCC)cc3)coc2c1 (stereo not drawn) | 22.8% (inactive) |
| CN(Cc1ccc2c(c1)OCO2)c1ccc(C(=O)NC2CC2)cn1 | 12.6% (inactive) |
| O=c1c(Sc2ccc(Cl)cc2)c(O)c2c(n1-c1ccccc1)CCCC2 | 40.5% (inactive) |
| COC(=O)CSc1ncnc2c1nnn2Cc1ccc(F)cc1 | -38.1% (inactive) |
| N#CCOc1ccc(NC(=O)CCOc2ccc(F)cc2Cl)cc1 | 81.4% (active) |
| COc1ccccc1OCC(=O)N1CCC(Oc2nc3c(C)cccc3s2)CC1 | 20.8% (inactive) |
| COc1ccc(NC(=O)CCc2ccccc2C#N)cc1 | 27.5% (inactive) |
| C=CCN(CC=C)C(=O)CSc1nc(N)cc(=O)[nH]1 | -27.6% (inactive) |
| Cc1nc(SCc2ccc(C(=O)O)cc2)nc(N2CCN(C/C=C/c3ccccc3)CC2)c1C | 5.19% (inactive) |
| CCc1cc(C=NC2CCCCC2)c(O)s1 | 54.5% (active) |
| Cc1c2cnnc(Sc3ccc(Cl)cc3)c2c(C)n1C | 64% (active) |
| CC(NCCC(c1ccccc1)c1ccccc1)c1ccccc1 (stereo not drawn) | 58.2% (active) |
| Clc1ccc(CNc2c3c(nc4nncn24)CCC3)cc1 | 54.3% (active) |
| CC(Sc1ncnc2c1nnn2-c1ccc(F)cc1)c1ccccc1 (stereo not drawn) | 82.1% (active) |
| Cc1cccc(C(=O)NCCn2ncccc2=O)c1 | 97.8% (active) |
| O=C(Nc1ccc(Oc2ccccc2F)cc1)C1CCN(C2Cc3ccccc3C2)CC1 | 91.6% (active) |
| O=c1c2c(nc3c(-c4cccc5ccccc45)c[nH]n13)CCC2 | 88.6% (active) |
| C(=NC1=NN(c2ccccc2)CC1)N1CCCCCC1 | -7.42% (inactive) |
| OCc1cn(-c2ccccc2)nc1-c1cc2ccccc2o1 | 74.7% (active) |
